This note sets out measurements from PubChem BioAssay (NCATS).

“And” between values parts separate entries of the source, which are not always exact repeats. Equal entries are not always repeated. Results filed as inconclusive are left out. The source made the active and inactive calls. Unless noted, the call rests on the fitted dose curve. Bounds are passed on as bounds.

Experiment [1] is described as follows: Cell Viability - Hek293 (AID 427;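 active means compounds whose dose-response curve shows a full or clear partial loss of cell viability, called from curve shape rather than a numeric limit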;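 further: potency means the concentration at half of the fitted maximal effect; cells exposed to compound for 40 hours at 37 °C before reading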). The settings on record: qHTS. The method, boiled down:
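Luminescent ATP content (CellTiter-Glo, 20 min at room temperature) was measured after a 40 hr, 37 °C compound exposure of HEK293 cells. AC50 values came from Hill-equation fits of qHTS concentration-response data normalized to DMSO and 100 uM tamoxifen.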
For orientation: Quantitative high-throughput screening tests each substance at several concentrations.

Experiment [2] in a line: Cell Viability - HepG2 (AID 433).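 Further: potency means the concentration at half of the fitted maximal effect; potency for ATP loss meaning cytotoxicity.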 The settings on record: qHTS. The method, boiled down: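 In this qHTS format, a 40 h, 37 °C compound incubation of HepG2 cells in complete medium precedes a 20 min CellTiter-Glo step at room temperature. Tamoxifen and doxorubicin serve as positive controls; Hill-equation fits yield AC50.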
The nature of experiment [3]: Cell Viability - MRC5 (AID 434).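 Further: potency means the concentration at half of the fitted maximal effect; potency reflects cytotoxicity seen as loss of intracellular ATP.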 The note with it: MRC5 lung fibroblast viability, qHTS. The procedure, abridged: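 qHTS cytotoxicity in human lung fibroblast MRC5 cells; 40 hr treatment, 37 °C; cellular ATP by luciferase luminescence; DMSO = 0%, 100 uM tamoxifen = 100% inhibition; Hill-fit AC50.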
Experiment [4] is described as follows: Cell Viability - SK-N-SH (AID 435).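 Further: potency means the concentration at half of the fitted maximal effect; compound exposure lasted 40 h at 37 °C.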 The settings on record: SK-N-SH neuroblastoma cell viability qHTS. The method, boiled down: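 Human neuroblastoma line, 40 h exposure at 37 °C, ATP quantified via luciferase luminescence; DMSO and 100 uM tamoxifen define 0 and 100% inhibition for AC50 fitting.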
Experiment [5] can be described thus: Cell Viability - N2a (AID 540; active means well fitted curve in the direction sought with a large enough effect; an effect the other way counts as inactive or inconclusive;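 further: plate controls were DMSO alone for no effect and tamoxifen control for full effect; nearly all actives have a fitted effect of over 45% in size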). The settings on record: N2a mouse neuroblastoma cell viability; series mostly up to 92.2 µM. The method, boiled down: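 Mouse neuroblastoma N2a cells, 1500/well, exposed to compounds 40 h at 37 °C in complete medium. Viability measured as cellular ATP by CellTiter-Glo luminescence; AC50 from Hill fits of concentration-response.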

Experiment [6] can be described thus: Cell Viability - NIH 3T3 (AID 541; active means well fitted curve in the direction sought with a large enough effect; an effect the other way counts as inactive or inconclusive;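 further: plate controls were DMSO alone for no effect and tamoxifen positive control for full effect; nearly all actives have a fitted effect of over 25% in size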). The settings on record: NIH 3T3 cell viability, qHTS; series mostly up to 92.2 µM. The procedure, abridged:
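Mouse NIH 3T3 fibroblasts, 1000 cells/well, rested 5 hr at 37 °C, then exposed to compound for 40 hr at 37 °C in complete medium. Viability read as intracellular ATP by CellTiter-Glo luminescence; AC50 from Hill-equation fits of concentration-response data.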

The nature of experiment [7]: Cell Viability - HUV-EC-C (AID 542; active means well fitted curve in the direction sought with a large enough effect; an effect the other way counts as inactive or inconclusive; further: on the % scale 0 is the no-effect control and ±100 the full control effect; nearly all actives have a fitted effect of over 35% in size). The settings on record: HUV-EC-C endothelial cell viability, qHTS; series mostly up to 92.2 µM. The method, boiled down: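 HUV-EC-C human vascular endothelial cells, 1000/well, exposed to compound for 40 hr at 37 °C in complete medium. Intracellular ATP was read by CellTiter-Glo luminescence. AC50 came from Hill-equation fits of concentration-response data.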

Experiment [8] can be described thus: Cell Viability - H-4-II-E (AID 543; active means well fitted curve in the direction sought with a large enough effect; an effect the other way counts as inactive or inconclusive; further: on the % scale 0 is the no-effect control and ±100 the full control effect; nearly all actives have a fitted effect of over 35% in size). The settings on record: H-4-II-E rat hepatoma viability; series mostly up to 92.2 µM. The procedure, abridged:
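Rat hepatoma H-4-II-E cells, 1500 per well, treated 40 h at 37 °C in complete medium. Cellular ATP read by CellTiter-Glo luminescence; AC50 from Hill fits of concentration-response.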

Experiment [9] can be described thus: Cell Viability - SH-SY5Y (AID 544; active means well fitted curve in the direction sought with a large enough effect; an effect the other way counts as inactive or inconclusive;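 further: 0% = DMSO alone and -100% = 100 µM tamoxifen; nearly all actives have a fitted effect of over 55% in size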). The settings on record: SH-SY5Y neuroblastoma cell viability; series mostly up to 92.2 µM. The procedure, abridged: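 SH-SY5Y human neuroblastoma cells (1500/well) incubated 5 h, then compound-treated 40 h at 37 °C in complete medium. Viability read as intracellular ATP by CellTiter-Glo luminescence after 20 min; AC50 from Hill-equation fits of qHTS concentration-response.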

Experiment [10] can be described thus: Cell Viability - Renal Proximal Tubule (AID 545; active means well fitted curve in the direction sought with a large enough effect; an effect the other way counts as inactive or inconclusive;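 further: 0% = DMSO only and -100% = 100 µM tamoxifen; nearly all actives have a fitted effect of over 40% in size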). The note with it: renal proximal tubule cells viability, primary cells of rat origin; series mostly up to 91.7 µM. The method, boiled down: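 In this qHTS format, normal rat kidney-derived proximal tubule cells in complete culture medium receive compound titrations, then sit 40 hours at 37 °C before luciferase-based ATP quantitation; potency is reported as AC50 from concentration-response curves.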

The nature of experiment [11]: Cell Viability - Mesenchymal (AID 546; active means well fitted curve in the direction sought with a large enough effect; an effect the other way counts as inactive or inconclusive;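 further: cells exposed to compound for 40 hours before reading; 0% = DMSO only and -100% = 100 µM tamoxifen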). The settings on record: mesenchymal cells viability, qHTS; series mostly up to 91.7 µM. The method, boiled down:
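AC50 values reflect the drop in intracellular ATP in a human kidney mesenchymal line derived from normal glomeruli. Treatment lasts 40 hr at 37 °C in complete medium, and the signal comes from CellTiter-Glo luminescence.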

The target of experiment [12] is Peroxisome proliferator-activated receptor gamma (Homo sapiens) (UniProt P37231). Description: qHTS assay for small molecule agonists of peroxisome proliferator-activated receptor gamma signaling (AID 588536; active means well fitted curve in the direction sought with a large enough effect in the signal ratio, with a control signal flat, not every such curve was filed as active; the % refers to the signal ratio;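 further: 0% = DMSO basal wells and 100% = rosiglitazone at 2 µM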). The note with it: HEK293 PPARg-UAS-bla, beta-lactamase ratio, 16 h, percent of rosiglitazone response, DMSO as zero; series mostly up to 76.7 µM. The procedure, abridged:
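Ratiometric blue/green fluorescence (405 nm excitation; 460 and 530 nm emission) from CCF4-loaded HEK293 reporter cells serves as signal. Exposure to test compounds lasts 16 h at 37 C in medium containing 1% charcoal/dextran-treated serum.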

For experiment [13], the target named is Vitamin D3 receptor (Homo sapiens) (UniProt P11473). In words: qHTS assay for small molecule antagonists of vitamin D receptor signaling (AID 588541).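 Further: receptor activated by calcitriol during compound treatment; on the % scale 0 is the no-effect control and ±100 the full control effect.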 The settings on record: HEK293T VDR-UAS-bla, beta-lactamase ratio, antagonist mode; series mostly up to 76.7 µM. The method, boiled down:
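Antagonist-mode beta-lactamase reporter assay: HEK293T VDR-UAS-bla cells were exposed to titrated compound alongside 1-alpha,25-dihydroxyvitamin D3 at 3 nM final for 16 h. Values were normalized to the 50 nM agonist control and DMSO basal, with IC50 and efficacy from Hill equation fits.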

Experiment [14] has the same target. Description: qHTS assay for small molecule agonists of vitamin D receptor signaling (AID 588543).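 Further: 0% = DMSO basal and 100% = reference agonist control.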 The note with it: HEK293T VDR-UAS-bla, beta-lactamase ratio, 16 h; series mostly up to 76.8 µM. The method, boiled down:
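Measured: β-lactamase reporter activity (CCF4, 405 nm excitation, 460/530 nm emission) in HEK293T VDR-UAS-bla cells after 16 h compound exposure at 37 °C. Normalization against 50 nM 1α,25-dihydroxyvitamin D3 and DMSO; Hill-fit EC50.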

Experiment [15] can be described thus: qHTS assay for small molecule agonists of retinoid X receptor alpha signaling (AID 588544). The note with it: HEK293T RXRa-UAS-bla, beta-lactamase reporter, 18 h; 530 nm emission.
For experiment [16], the target named is Retinoic acid receptor RXR-alpha (Homo sapiens) (UniProt P19793). Described as above. The settings on record: HEK293T RXRa-UAS-bla, beta-lactamase reporter, 18 h; series mostly up to 76.7 µM.
For experiment [17], the target named is Thyroid hormone receptor beta (Homo sapiens) (UniProt P10828). In words: qHTS assay for small molecule agonists of thyroid hormone receptor beta signaling (AID 588545).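 Further: 0% = DMSO only and 100% = 10 nM T3.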 The settings on record: TR-UAS-bla GripTite HEK 293, beta-lactamase ratio, agonist mode, 18 h, percent of T3 response, DMSO as zero; series mostly up to 76.7 µM. The procedure, abridged: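 Efficacy and EC50 values derive from Hill fits of qHTS titration data, normalized to 10 nM T3 and DMSO-only wells. HEK 293 reporter cells were stimulated for 18 hrs at 37 C, with beta-lactamase activity measured by CCF4 fluorescence.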

A short description of experiment [18]: qHTS assay for small molecule antagonists of retinoid X receptor alpha signaling (AID 588546; active means well fitted inhibition curve with a large enough effect in the signal ratio, with a control signal flat, not every such curve was filed as active; the % refers to the signal ratio;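 further: cells stimulated with 9-cis-retinoic acid as agonist; on the % scale 0 is the no-effect control and ±100 the full control effect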). The note with it: HEK293T RXRa-UAS-bla, beta-lactamase ratio, antagonist mode; measured here: W530 green channel, cytotoxicity proxy. The method, boiled down: (§1)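 Beta-lactamase reporter inhibition, read as CCF4 fluorescence ratio (ex 405, em 460/530 nm) after 2 h at RT. HEK293T UAS-bla cells, 2500/well, were stimulated with 9-cis-RA at 500 or 100 nM final alongside test compound for 18 h at 37 C.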

Experiment [19] addresses Retinoic acid receptor RXR-alpha (Homo sapiens) (UniProt P19793). Described as above. The note with it: HEK293T RXRa-UAS-bla, beta-lactamase ratio, antagonist mode. The procedure, abridged:
as §1

Experiment [20] has as its target Thyroid hormone receptor beta (Homo sapiens) (UniProt P10828). In words: qHTS assay for small molecule antagonists of thyroid hormone receptor beta signaling (AID 588547; active means well fitted inhibition curve with a large enough effect in the signal ratio, with a control signal flat, not every such curve was filed as active; the % refers to the signal ratio;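 further: cells stimulated with 0.4 nM T3 agonist during compound exposure; on the % scale 0 is the no-effect control and ±100 the full control effect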). The note with it: TR-UAS-bla HEK293, beta-lactamase ratio, antagonist mode, 18 h. The method, boiled down:
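Inhibition of T3-driven (0.4nM final) beta-lactamase reporter activity was measured over 0.59 nM to 92 uM compound after 18 h at 37 C. The cells were GripTite HEK293 TR-UAS-bla in charcoal/dextran-stripped serum, with CCF4 ratio read-out and IC50 from Hill fits.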

Sequence of Vitamin D3 receptor (Homo sapiens) (P11473 whole entry, looked up): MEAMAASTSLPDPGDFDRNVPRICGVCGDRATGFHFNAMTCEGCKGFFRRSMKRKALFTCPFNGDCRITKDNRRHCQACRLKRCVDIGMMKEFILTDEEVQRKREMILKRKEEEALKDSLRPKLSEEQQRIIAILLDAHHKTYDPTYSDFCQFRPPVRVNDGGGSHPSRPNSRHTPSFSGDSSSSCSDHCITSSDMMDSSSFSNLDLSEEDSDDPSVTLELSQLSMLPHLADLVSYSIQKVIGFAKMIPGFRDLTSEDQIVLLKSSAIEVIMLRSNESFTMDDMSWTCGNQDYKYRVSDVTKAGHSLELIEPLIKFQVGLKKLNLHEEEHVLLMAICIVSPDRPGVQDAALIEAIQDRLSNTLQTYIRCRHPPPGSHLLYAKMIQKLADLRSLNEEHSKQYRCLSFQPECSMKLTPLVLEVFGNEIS
Sequence of Retinoic acid receptor RXR-alpha (Homo sapiens) (P19793 whole entry, looked up): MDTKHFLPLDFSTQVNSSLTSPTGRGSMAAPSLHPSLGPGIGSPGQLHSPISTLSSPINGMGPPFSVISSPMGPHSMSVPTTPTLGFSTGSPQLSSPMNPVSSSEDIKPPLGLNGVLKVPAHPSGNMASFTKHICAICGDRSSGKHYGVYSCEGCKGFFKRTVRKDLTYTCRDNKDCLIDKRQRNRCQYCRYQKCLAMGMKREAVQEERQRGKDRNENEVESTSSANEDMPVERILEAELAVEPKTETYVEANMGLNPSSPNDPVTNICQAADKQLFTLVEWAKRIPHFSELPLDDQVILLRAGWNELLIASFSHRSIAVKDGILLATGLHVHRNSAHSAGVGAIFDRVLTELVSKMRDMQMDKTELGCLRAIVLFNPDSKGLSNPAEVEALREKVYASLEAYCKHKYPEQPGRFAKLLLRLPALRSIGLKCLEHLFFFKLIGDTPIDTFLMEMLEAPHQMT
Sequence of Thyroid hormone receptor beta (Homo sapiens) (P10828 whole entry, looked up): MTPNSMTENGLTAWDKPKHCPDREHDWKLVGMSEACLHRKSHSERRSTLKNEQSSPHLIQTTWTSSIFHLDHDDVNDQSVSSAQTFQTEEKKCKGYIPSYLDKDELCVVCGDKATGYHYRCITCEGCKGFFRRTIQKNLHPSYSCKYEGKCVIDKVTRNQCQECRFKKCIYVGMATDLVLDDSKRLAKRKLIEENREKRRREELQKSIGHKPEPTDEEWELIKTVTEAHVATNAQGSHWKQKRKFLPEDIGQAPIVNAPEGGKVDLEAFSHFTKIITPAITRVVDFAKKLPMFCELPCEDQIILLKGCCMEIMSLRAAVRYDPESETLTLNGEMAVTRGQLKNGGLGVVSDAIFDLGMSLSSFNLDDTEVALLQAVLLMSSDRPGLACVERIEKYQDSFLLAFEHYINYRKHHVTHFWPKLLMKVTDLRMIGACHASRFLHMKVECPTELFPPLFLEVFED
Sequence of Peroxisome proliferator-activated receptor gamma (Homo sapiens) (P37231 whole entry, looked up): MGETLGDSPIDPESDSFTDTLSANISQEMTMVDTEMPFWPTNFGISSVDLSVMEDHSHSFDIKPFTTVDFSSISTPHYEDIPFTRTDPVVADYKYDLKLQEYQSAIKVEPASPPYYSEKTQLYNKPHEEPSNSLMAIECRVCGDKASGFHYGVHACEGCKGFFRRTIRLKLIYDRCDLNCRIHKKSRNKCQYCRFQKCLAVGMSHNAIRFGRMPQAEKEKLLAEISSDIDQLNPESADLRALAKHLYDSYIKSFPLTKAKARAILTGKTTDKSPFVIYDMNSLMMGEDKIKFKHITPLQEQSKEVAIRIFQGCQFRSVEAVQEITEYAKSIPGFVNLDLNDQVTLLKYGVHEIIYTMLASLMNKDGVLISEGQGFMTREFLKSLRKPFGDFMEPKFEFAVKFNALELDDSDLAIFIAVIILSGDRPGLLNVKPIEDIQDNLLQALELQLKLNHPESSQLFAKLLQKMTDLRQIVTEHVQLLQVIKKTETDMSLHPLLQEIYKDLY

For the compound `C=C(C)[C@H]1CC=C(C)C(=O)C1`, the Potency in experiment [1], in experiment [2], in [3] and in experiment [4] was > 92 µM (inactive) in each case. For the same compound, the result in experiment [5], in experiment [6], in experiment [7], in [8], in experiment [9] and in experiment [10] was inactive. Further, the outcome in experiment [12], in experiment [13], in [14], in [16] and in experiment [17] was inactive. Also, the Potency result in experiment [11] is “inactive”. In addition, the max response was 2.29% and 4.34% in [15]; -6.91% and -9.16% in experiment [18]; 30% (inactive) and -16.7% (inactive) in [19]. In addition, the activity change % (negative = inhibition) in experiment [20] was 1.99% (inactive).

As to `C=CC(C)(O)CCC=C(C)C` (stereo not given), the Potency in experiment [1], in experiment [2], in experiment [3] and in experiment [4] was > 92 µM (inactive) in each case. Moreover, the result in experiment [5], in experiment [6], in experiment [7], in experiment [8], in experiment [9] and in [10] was inactive. Also, the outcome in experiment [12], in experiment [13], in [14], in experiment [16] and in [17] was inactive. For the same compound, in experiment [11], the Potency result was “inactive”. The max response in [15] was -15.4% and -5.89%; in experiment [18], -4.18% and -11.2%; in experiment [19] it was -7.55% (inactive) and -18.1% (inactive). The activity change % (negative = inhibition) in experiment [20] was 22.9% (inactive) and 4.85% (inactive).

Consider `COS(C)(=O)=O`, for which the Potency in [1], in experiment [2], in [3] and in experiment [4] was > 92 µM (inactive) throughout. Also, the result in experiment [5], in experiment [6], in experiment [7], in experiment [8], in [9] and in experiment [10] was inactive. The result in experiment [12], in experiment [13], in experiment [14], in experiment [16] and in experiment [17] was inactive. Also, the Potency result in experiment [11] is “inactive”. For the same compound, the max response was -12% in experiment [15], -12.9% in [18] and -3.69% (inactive) in experiment [19]. Also, the activity change % (negative = inhibition) in experiment [20] was 2.2% (inactive).

As for `Cc1occc(=O)c1O`, the Potency in experiment [1], in [2], in experiment [3] and in experiment [4] was > 92 µM (inactive) each time. Moreover, the compound was classed as inactive in experiment [5], in experiment [6], in [7], in experiment [8], in [9] and in [10]. Moreover, the result in [12], in experiment [13], in experiment [14], in [16] and in experiment [17] was inactive. In experiment [11], the Potency entry was “inactive”. Further, the max response was -12.3% in [15], -0.914% in [18] and -8.46% (inactive) in experiment [19]. Also, in experiment [20], the activity change % (negative = inhibition) is -20.8% (inactive).

`CC1=CC(=O)CC(C)(C)C1(O)/C=C/C(C)=C\C(=O)O` (stereo not given): the Potency in [1], in experiment [2], in experiment [3] and in [4] was > 92 µM (inactive) in each case. Also, the result in [5], in experiment [6], in experiment [7], in experiment [8], in experiment [9] and in experiment [10] was inactive. The result in experiment [12], in experiment [13], in experiment [14], in experiment [16] and in experiment [17] was inactive. In addition, the Potency entry in [11] is “inactive”. For the same compound, the max response in experiment [15] is -10.1%; in experiment [18] it was -3.21%; in experiment [19], 0.0259% (inactive). In addition, the activity change % (negative = inhibition) in experiment [20] was -6.36% (inactive).
